The campaign covered roughly 320,000 compounds. About 9,100 (2.8%) were called active. A call without a number means that no potency is given here. Roughly 3% stayed inconclusive and do not appear here. The sample holds actives, similar compounds and a random draw of the others, so the mix is not that of the screen. Calls come from the whole dose curve; as a rule, active = well fitted activation curve with a large enough effect; inconclusive = small, poorly fitted or top-dose-only effect; inactive = no such curve, though single readings can be large or run the other way.
Potency is the fitted concentration of half-maximal effect.

The nature of this test: qHTS Assay for Rab9 Promoter Activators. Note: nearly all actives have a fitted effect of over 60% in size. Particulars: Huh7 Rab9 promoter-luciferase reporter, luminescence, 24 h; series mostly up to 9.22 µM. An excerpt: NIH Chemical Genomics Center [NCGC] NIH Molecular Libraries Probe Production centers Network [MLPCN] MLPCN Grant: MH089537-01 Assay Submitter (PI): Yiannis A. Ioannou NCGC Assay Overview: Niemann Pick Type C (NPC) is a rare neurodegenerative lipidosis that is characterized by lipid storage in the endosomal/lysosomal system. Treatment modalities for this devastating disease are currently non-existent due to the severe obstacles associated with accessing the central nervous system with proteins or genes (Ioannou, 2000). We have developed a new paradigm, termed "Orphan Receptor Bypass Therapy" (ORByT), to address these disorders. This paradigm posits the existence of endogenous "suppressor" proteins whose expression can dramatically improve LSD pathogenesis. The goal is the identification/discovery of small chemical compounds that can modulate the expression of these proteins and provide a new treatment modality for these devastating disorders. One such protein whose overexpression reverses aspects of the NPC phenotype is Rab9. We have developed and optimized a cell based luciferase reporter assay in 1536 well format for the identification of up-regulators of the Rab9 promoter.
The Rab9 promoter is cloned in front of the luciferase reporter gene, therefore […] promoter activation results in luciferase expression. Frozen stock of the Rab9 promoter transfected Huh7 cells were obtained from the laboratory of Dr. Yiannis Ioannou (The Mount Sinai School of Medicine, New York, NY). Cells were propagated and maintained at NCGC in medium containing RPMI-1640 supplemented with 10% FBS, 2mM L-glutamine, and 50ug/ml penicillin/streptomycin. Cells were harvested in and plated for assays in OP-MEM I reduced-serum medium supplemented with 10% FBS. The Amplite luciferase reporter gene assay kit was purchased from ABD Bioquest and prepared/stored according to manufacturers recommendations. qHTS Assay Setup: 1.Dispensed 5ul of Huh7 cells stably expressing Rab9-luciferase at a density of 1500 cells per well 1536-well plates. 2.Incubate cells at 37C, 5% CO2, and 95% humidity for 2 hours. 3.Transferred 23nl per well of compound in DMSO solution. 4.Incubated at 37C, 5% CO2, and 95% humidity for 24 hours. 5.Dispensed 3ul per well of Amplite reagent(ABD Bioquest) per well. 6.Incubate at ambient for 10 minutes. 7.Read using the luminescence protocol on the ViewLux plate reader (Perkin Elmer).
In the case of `Cc1cc(SCc2c(F)cccc2Cl)nc(=O)[nH]1`, the Potency result is “inactive”.

For the molecule `COc1cc(/C=N/N2CCN(c3ccccc3)CC2)ccc1OC(C)=O`, the Potency entry was “inactive”.

Take `Oc1c(Br)cccc1/C=N/Nc1c(F)c(F)c(F)c(F)c1F`: the Potency result was “inactive”.

`CC(C(=O)N(C)CC(=O)Nc1ccccc1C(F)(F)F)N1C(=O)c2ccccc2C1=O` (stereo not drawn): the Potency result is “inactive”.

`O=c1ccc2c(-c3ccccc3S(=O)(=O)O)c3ccc(O)c(O)c3oc-2c1O`: the Potency result was “inactive”.

`Cc1ccc(-c2noc(CSc3nnc(-c4cccs4)n3C)n2)cc1`: the Potency result is “inactive”.

As for `CCN(CC)C(CNC(=O)CSc1nnnn1-c1cccc(F)c1)c1ccco1` (stereo not drawn), the Potency result was “inactive”.

As for `Cc1ccc(-c2cn3cc([N+](=O)[O-])ccc3n2)cc1`, the Potency was 355 nM (active).

For `CCc1ccc(NC2Nc3cc(C)nn3S2)cc1` (stereo not drawn), the Potency is 3550 nM (active).

As to `C/C(N)=C(/C#N)C(=O)COC(=O)CNS(=O)(=O)c1ccc(C)cc1`, the Potency entry is “inactive”.

In the case of `Clc1ccc(-c2nnc(SCc3nc4ccccc4s3)o2)cc1`, the Potency result was “inactive”.

On to `CC(C)CNC(=O)C(=O)NCc1ccccc1`, for which the Potency result was “inactive”.

On to `CC(=O)c1cccc(NC(=O)C2COc3ccccc3O2)c1` (stereo not drawn), for which the Potency result is “inactive”.

In the case of `COc1ccc(C(C)(C)C)cc1NC(=O)CCN1C(=O)C2CCCCC2C1=O` (stereo not drawn), the Potency result was “inactive”.

Turning to `CN(Cc1ccccc1)S(=O)(=O)c1nnc(NC(=O)c2ccccc2F)s1`, the Potency entry was “inactive”.

For the molecule `COC(=O)C1=CN(c2ccc(F)c(F)c2)C=C(C(=O)OC)C1c1ccc([N+](=O)[O-])cc1`, the Potency result was “inactive”.

For `Cc1ccccc1NC(=O)NNC(=O)OC(C)(C)C`, the Potency entry is “inactive”.

Consider `O=C(NCCCN1CCOCC1)c1cc2c(s1)CCC2`, for which the Potency entry is “inactive”.

Consider `CC(C)(C)c1ccc(/C=C/C(=O)Nc2ncccn2)cc1`, for which the Potency is 3980 nM (active).

As to `COc1ccc(-c2noc(-c3ccc(C)cc3)n2)cc1`, the Potency was 2000 nM (active).

Take `COc1ccc2oc(=O)c(C(=O)N3CCCc4ccccc43)cc2c1`: the Potency result was “inactive”.

Turning to `Cc1ccc(S(=O)(=O)Cc2cc(-c3ccc(Cl)cc3)no2)cc1`, the Potency result is “inactive”.

Take `COc1ccc(C(=O)N2CCN(c3ccc(C(C)=O)cc3F)CC2)cc1S(=O)(=O)NC1CC1`: the Potency entry was “inactive”.

Regarding `Cc1ccnc(NC(=O)CCCOc2ccccc2)c1`, the Potency entry was “inactive”.

For `COc1ccc2c(c1)[C@H]1[C@H](CO2)[C@H](c2ccccc2)[C@]2(C)C(=O)Nc3cc(F)c(F)cc3C(=O)N12`, the Potency entry is “inactive”.

Turning to `Cc1nonc1C1CCCN1C(=O)c1cc(COc2cccc(C(F)(F)F)c2)on1` (stereo not drawn), the Potency result is “inactive”.

In the case of `CCN(CC)S(=O)(=O)c1ccc(OC)c(NC(=O)CCc2c(C)noc2C)c1`, the Potency result is “inactive”.

As for `CCN(CC)S(=O)(=O)c1cc(C(=O)Nc2ccccn2)ccc1C`, the Potency is 1780 nM (active).

For the molecule `C=CCn1c(=O)c(C(=O)Nc2ncccc2O)c(O)c2ccccc21`, the Potency result was “inactive”.

`O=C(NCc1ccncc1)c1cccc(NS(=O)(=O)c2ccc(F)c(F)c2)c1`: the Potency entry is “inactive”.

For `CC(OC(=O)CN1C(=O)c2ccccc2C1=O)C(=O)c1ccccc1` (stereo not drawn), the Potency result was “inactive”.

Regarding `C/C(=N\NC(=O)c1cccnc1)c1ccc(-c2ccccc2)cc1`, the Potency entry is “inactive”.

For the molecule `COc1cc(OC)cc(C(=O)NCC(=O)N2CCCCCCC2)c1`, the Potency result is “inactive”.

For the molecule `CC(C)(CSc1nncn1/N=C/c1ccco1)NS(=O)(=O)c1ccc(Cl)cc1`, the Potency result is “inactive”.

For the molecule `O=C(COC(=O)Cn1[nH]c(=O)c2ccccc2c1=O)Nc1ncc(Cl)cc1Cl`, the Potency result is “inactive”.

For the molecule `CC(C)Sc1ncnc2c1cnn2-c1ccccc1`, the Potency is 1000 nM (active).

Turning to `Cc1ccccc1NC(=O)Cc1nc(COC(=O)c2cccnc2Cl)cs1`, the Potency entry was “inactive”.

As for `Cc1ccc(F)c(NC(=O)CCc2ccccc2)c1`, the Potency is 2820 nM (active).

For the molecule `N#Cc1cccc(NC(=O)C2CCCN(C(=O)c3ccc(Cl)cc3)C2)c1` (stereo not drawn), the Potency result is “inactive”.

Take `CC(=O)c1ccc(NC(=O)c2sc3nc4n(c(=O)c3c2C)CCCCC4)cc1`: the Potency entry was “inactive”.

`CC(=O)Nc1ccc(S(=O)(=O)Nc2nc(-c3ccc(C(C)(C)C)cc3)cs2)cc1`: the Potency entry was “inactive”.

For the molecule `O=C(CCc1nc(-c2ccccc2)no1)Nc1cccc(C(=O)NC2CC2)c1`, the Potency result is “inactive”.

`Cc1cc(NC(=O)CSc2nc(C(C)C)nc3sc4c(c23)CCC(C)C4)no1` (stereo not drawn): the Potency result is “inactive”.

As to `CC(=O)c1sc(N/N=C/c2ccc(C(C)C)cc2)nc1C`, the Potency is 794 nM (active).

For the molecule `CC(=O)N1CCOc2ccc(S(=O)(=O)N3CCC(C(=O)Nc4ccccc4F)CC3)cc21`, the Potency entry was “inactive”.

Regarding `COc1ccc(C2Nc3ccccc3C(=O)N2c2ccc(F)cc2)cc1Cn1nnc2ccccc21` (stereo not drawn), the Potency entry is “inactive”.

As for `O=C(Nc1nnc(-c2ccccc2)o1)c1cc(-c2cccs2)nc2ccccc12`, the Potency result is “inactive”.

With `Cc1noc(C)c1/C=N/Nc1ccc2ccccc2n1`, the Potency is 708 nM (active).

With `COc1ccc(-c2nnc(SCC(=O)c3cccs3)o2)c(OC)c1`, the Potency was 1120 nM (active).

`CCOc1ccc(NC(=O)CN(C)C(=O)Cn2c(=O)cnc3ccccc32)cc1OCC`: the Potency entry is “inactive”.

Turning to `S=C(NCc1ccc(Cl)cc1)NC1CCCCC1`, the Potency entry was “inactive”.

As for `Cc1cnc(NC(=O)C2CCCC2)s1`, the Potency result is “inactive”.

In the case of `COc1ccc(OCCCC(=O)Nc2cccc(S(=O)(=O)N3CCCCCC3)c2)cc1`, the Potency result was “inactive”.
